Hits are enriched below; roughly 2% of the tested compounds scored in any of these assays.
CHT allo act – allosterically activates the human high affinity choline transporter; Q9GZV3; CHT-expressing cells, membrane potential dye, choline EC20; hits give high values; LV-AA mutant CHT in HEK293 cells; B-score at 10 µM; 310,000 compounds, 0.49% hits;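 active = initial fluorescence not abnormally high and integrated response B-score, plate-corrected, over 3 SD above library mean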
Target sequence (Q9GZV3 whole entry, looked up): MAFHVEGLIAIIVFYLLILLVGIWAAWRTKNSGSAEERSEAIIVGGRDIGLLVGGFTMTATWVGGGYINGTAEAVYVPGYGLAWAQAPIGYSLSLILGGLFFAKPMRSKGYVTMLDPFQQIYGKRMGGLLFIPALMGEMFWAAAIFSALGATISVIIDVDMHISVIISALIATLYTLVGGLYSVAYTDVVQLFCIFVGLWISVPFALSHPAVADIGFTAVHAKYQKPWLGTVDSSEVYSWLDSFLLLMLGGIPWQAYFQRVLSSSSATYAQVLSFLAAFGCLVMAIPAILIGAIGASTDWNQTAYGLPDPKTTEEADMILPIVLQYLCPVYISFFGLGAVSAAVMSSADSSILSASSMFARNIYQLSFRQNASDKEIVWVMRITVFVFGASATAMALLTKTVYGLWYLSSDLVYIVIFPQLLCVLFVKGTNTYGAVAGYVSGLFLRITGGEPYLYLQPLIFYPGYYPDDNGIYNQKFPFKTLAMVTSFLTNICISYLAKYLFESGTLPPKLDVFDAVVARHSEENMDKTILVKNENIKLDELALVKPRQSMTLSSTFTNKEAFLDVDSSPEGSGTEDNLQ
H9c2 TAG inh – triacylglycerol accumulation inhibition | inhibition, % at 12.5 µM | H9c2 cells, Nile Red lipid (TAG) fluorescence; cells loaded with 200 µM oleic acid | 230,000 compounds, 0.66% hits;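 active = pattern-corrected inhibition of lipid staining of at least 50% with the nuclear-stain viability signal not falling by more than 50%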;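 note: 0% = DMSO wells and 100% = triacsin C control wells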
Kir21 block – blocks the mouse Kir2.1 inward-rectifier potassium channel | 310,000 compounds, 0.85% hits | HEK293-Kir2.1, FluxOR thallium flux fluorescence; hits give low values | B-score at 10 µM | P35561;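 active = fluorescence ratio B-score at or below minus 3 SD of library scores, with starting-brightness B-score within 2 SD, cut at about -4.2 in these data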;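 note: channel flux triggered by added potassium and thallium sulfate stimulus; B-score of peak minus minimum fluorescence over baseline after thallium stimulus; more negative B-score means stronger Kir2.1 block with less thallium influx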
CHT block – inhibitors of human choline transporter CHT; Q9GZV3; CHT-expressing cells, membrane potential dye, choline response; hits give low values; B-score at 10 µM; 310,000 compounds, 0.86% hits; AID 488975;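 active = B-score over 3 SD under the library average, and starting fluorescence ratio not unusually high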;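 note: choline stimulus applied at its EC90 after an EC20 pre-addition; B-score computed on integrated fluorescence ratio after choline addition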
CHT act confirm – human CHT activation, confirmatory screen. 2,500 compounds, 91% hits. shares compounds with CHT allo act. CHT-expressing cells, membrane potential dye fluorescence (FDSS); % of choline EC20–EC90 response window; HEK293 expressing CHT LV-AA mutant; choline added at its EC20. activation, % at 10 µM;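 active = primary screen active, with duplicate mean activation above negative control mean plus 3 SD, cut at about 11% in these data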
HEK293 MP dye – CHT activator counter-screen hit in parental HEK293 cells; membrane potential dye fluorescence (FDSS); measured after EC20 choline addition; 2,500 compounds, 62% hits; AID 623908; shares compounds with CHT allo act; ratio readout change at 10 µM, hits read low;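 active = duplicate-averaged ratio beyond 3 SD from buffer wells, up or down, though filed actives are nearly all decreases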
* = called active by the depositor; i = inactive; nt = no result given.

SMILES	CHT allo act	H9c2 TAG inh	Kir21 block	CHT block	CHT act confirm	HEK293 MP dye
Cn1c(=O)c2c(nc(N3CCOCC3)n2CCCNC2=NCCCCC2)n(C)c1=O	8.44*	-7.2	-0.46	i	60.5*	-63.1*
O=C(Cn1c(-c2ccccc2)c[n+]2ccsc12)c1ccc(Br)cc1	i	2.9	1.51	i	41.8*	-33.9*
CN(c1ccc(OCc2nnc(-c3ccccc3)o2)cc1)S(=O)(=O)c1ccccc1	i	15.8	0.82	i	26.9*	i
NC(=O)CC(NC(=O)c1ccccc1)c1ccc(NCCc2ccc(F)cc2)c([N+](=O)[O-])c1 (configuration not stated)	i	-5.3	-0.64	i	nt	nt
OCCN(CCO)c1cc2c3ccccc3ccc2c2ccccc12	nt	-0.8	nt	nt	nt	nt
CCOC(=O)c1cc2c(=O)n3ccccc3nc2n(Cc2ccco2)c1=NC(=O)c1ccc(OC)cc1OC	i	-1.8	-0.42	i	20.9*	-25.5*
CCN1CCN(c2cc3c(cc2F)c(=O)c(S(=O)(=O)c2ccccc2)cn3C)CC1	8.36*	nt	-0.98	i	77.4*	-98.7*
CCc1cccc(OCCn2nc(C(=O)O)c3ccccc3c2=O)c1	i	-5.4	1.75	i	30.3*	i
CCC(=Nc1ccccc1OC)C1=C(O)CC(c2ccccc2)CC1=O (configuration not stated)	11.7*	0.8	0.11	i	32.0*	i
Cc1csc(NC(=O)CN2C(=O)COc3ccc(Cl)cc32)n1	i	-1.4	0.79	i	nt	nt
O=[N+]([O-])c1ccc(-c2ccc(/C=N/Nc3nc(N4CCCC4)nc(N4CCCC4)n3)o2)cc1	i	18.4	-0.8	i	nt	nt
CSc1nc2c(c(=O)[nH]1)C(c1ccncc1)C(C(=O)OC(C)C)=C(C)N2 (configuration not stated)	i	2.4	0.82	i	nt	nt
O=C(OCC(=O)N(CCc1ccccc1)Cc1ccccc1)c1ccccc1O	6.52*	-6.5	-0.62	i	38.1*	i
CCCCc1c(O)c2ccccc2[nH]c1=O	i	-28.3	0.7	i	nt	nt
Cc1cc(/C=C2/C(=N)N3C(=NC2=O)SN=C3S(C)(=O)=O)c(C)n1-c1ccccc1F	7.61*	10.5	0.09	i	-16.6	i
CCC1CCCCN1CCNS(=O)(=O)c1ccc2c(c1)oc(=O)n2C (configuration not stated)	i	-0.1	-0.57	i	35.3*	-24.9*
Cc1ccc(C)c2c1CCC(=Cc1ccccc1[N+](=O)[O-])C2=O	nt	-0.7	nt	nt	nt	nt
CC(=O)N(C(C)=O)c1ccc2c(c1)OCCO2	nt	6.9	nt	nt	nt	nt
CCOC(=O)c1c(NC(=O)Cc2ccccc2)sc2c1CCN(C)C2	i	4.5	-2.77	i	nt	nt
COc1ccccc1C(=O)Nc1ccnn1C1CCN(C/C=C/c2ccc(F)cc2)CC1	i	3.1	0.84	i	6.8	i
Cc1ccc(S(=O)(=O)N2CCCCC2)cc1NC(=O)COC(=O)c1cccn1C	nt	3.4	nt	nt	nt	nt
O=C(NC1CC2CCC(C1)N2Cc1ccco1)c1ccccc1 (configuration not stated)	7.7*	6.1	0.37	i	2.4	i
O=C(O)C1C2CCC(O2)C1C(=O)Nc1ccc(Br)cc1F (configuration not stated)	i	-1.4	0.45	i	nt	nt
Cc1cc(=O)[nH]c(SCC(=O)Nc2ccnc3ccccc23)n1	i	10.5	-1.76	i	31.4*	-51*
CN1CCN(c2nc3ccccn3c(=O)c2C=O)CC1	6.32*	nt	1.05	i	48.1*	-44.8*
SMILES	CHT allo act	H9c2 TAG inh	Kir21 block	CHT block	CHT act confirm	HEK293 MP dye
COc1ccc(Cn2c(-c3ccc(C)cc3)c[n+]3ccccc23)cc1	10.9*	-9.1	-0.88	i	61.9*	-50.9*
Cc1cc(NCCCN2CCOCC2)n2nc(C)c(-c3ccccc3)c2n1	9.7*	nt	-0.66	i	44.7*	-56.9*
CCN1CCN(c2c(Cl)cccc2NC(=O)c2ccc([N+](=O)[O-])cc2)CC1	11.7*	-8.0	-0.28	i	53.3*	-66.8*
Cn1c(SCc2ccccc2)nc(N)c(N=O)c1=O	i	25.2	-1.29	i	nt	nt
Cc1cc(C)c(/C=N/NC(N)=O)c(C)c1/C=N/NC(N)=O	6.41*	-11.2	1.39	i	46.9*	-61.7*
O=[N+]([O-])c1ccc(C[n+]2cccc3c4ccccc4ccc32)cc1	9.98*	-17.1	-0.18	i	74.8*	-75.1*

High-throughput results as filed in PubChem.
